Drawing on PubChem BioAssay (Tox21), this text covers Potency for 38 molecules.

Records with an inconclusive call do not appear. A call without a number means that no potency is given here. Activity calls are given as the source filed them. Calls follow the shape of the full dose curve.

The nature of one assay: qHTS assay for small molecules that induce genotoxicity in human embryonic kidney cells expressing luciferase-tagged ATAD5 - cell viability (AID 651634). Also: nearly all actives have a fitted effect of over 25% in size. The following applies: HEK293T ATAD5-luc cells viability, CellTiter-Fluor, 15.5 h; series mostly up to 83.3 µM. The procedure, abridged: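 Viability read: CellTiter-Fluor fluorescence, 30 min at 37C. Cells: HEK293T, luciferase-tagged ATAD5. Exposure: 15.5 hr, 37C, 5% CO2, compound or DMSO vehicle.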
For orientation: Quantitative high-throughput screening tests each substance at several concentrations.
Take `Cn1c(N)nc2nc[nH]c2c1=O`: the Potency result was “inactive”.
Take `CCOC(=O)CC(=O)c1cc(F)c(Cl)nc1Cl`: the Potency entry is “inactive”.
Turning to `Cc1cccc(C(C)(C)C)c1O`, the Potency result is “inactive”.
Still for that read-out and setting: the result for `C=Cc1c(C)c2cc3[nH]c(cc4nc(cc5nc(cc1[nH]2)C(C)=C5CCC(=O)O)C(CCC(=O)O)=C4C)c(C)c3C=C` reads “inactive”; that for `CCCCCCCCCC(=O)OCC`, “inactive”; that for `CC(C)CCCC(C)CCO` (stereo unspecified), “inactive”.
As to `Cc1cccc(Oc2ccccc2)c1`, the Potency entry is “inactive”.
On the same count and under the same terms, the entry for `Nc1ccc(C(=O)Nc2ccccc2N)cc1` is “inactive”.
Turning to `CC(=O)/C(C)=C/C1C(C)=CCCC1(C)C` (stereo unspecified), the Potency result was “inactive”.
As to `N=C(N=C(N)N)N1CCOCC1`, the Potency result is “inactive”.
The same measure, in the same setting: the entry for `CC(C)(C)c1ccc(S)cc1` is “inactive”; for `NC(=S)N/N=C/c1cccnc1` it is “inactive”; for `COc1ccc2[nH]c(S(=O)Cc3ncc(C)c(OC)c3C)nc2n1` (stereo unspecified) it is “inactive”.
With `CC1=CC(=O)/C(=C(/C)O)C(=O)O1`, the Potency entry was “inactive”.
On to `CCCCCCCCCCCCCCCC(=O)OC/C=C(C)/C=C/C=C(C)/C=C/C1=C(C)CCCC1(C)C`, for which the Potency result was “inactive”.
For the molecule `O=[N+]([O-])c1cc[n+]([O-])cc1`, the Potency result was “inactive”.
In the case of `CC(CN)CCCN` (stereo unspecified), the Potency result is “inactive”.
As to `CC(=O)NCCCS(=O)(=O)O`, the Potency entry was “inactive”.
Regarding `CC[C@]12CCCN3CCc4c(n(c5ccccc45)C(=O)C1)[C@@H]32`, the Potency result was “inactive”.
The same measure, in the same setting: the result for `CCCCCCCCCO` reads “inactive”; that for `CC(=O)[C@@]1(O)CC[C@H]2[C@@H]3C[C@H](C)C4=CC(=O)CC[C@]4(C)[C@H]3CC[C@@]21C`, “inactive”.
For the molecule `C=CCCCCCC`, the Potency result was “inactive”.
`CC(=O)O[C@H]1C[C@@H]2CC[C@@H]3[C@H](CC[C@@]4(C)[C@H]3C[C@H]([N+]3(C)CCCCC3)[C@@H]4OC(C)=O)[C@@]2(C)C[C@@H]1N1CCCCC1`: the Potency result is “inactive”.
For `C=CC[N+]1([C@H]2C[C@H]3[C@@H]4CC[C@H]5C[C@H](OC(C)=O)[C@@H](N6CCCCC6)C[C@]5(C)[C@H]4CC[C@]3(C)[C@H]2OC(=O)CC)CCCCC1`, the Potency entry is “inactive”.
`O=C(O)Cc1sc(-c2ccccc2)nc1-c1ccc(Cl)cc1`: the Potency entry is “inactive”.
Regarding `Cc1c(Cn2ccnc2)c2ccccc2n1CCC(=O)O`, the Potency entry was “inactive”.
The same measure, in the same setting: the result for `CC[C@H](C)[C@H](N)C(=O)O` reads “inactive”; that for `Nc1nc(CC(=O)O)cs1`, “inactive”; that for `OCC1CC2CC1C1CCC(CO)C21` (stereo unspecified), “inactive”.
Take `FC(F)(F)C(F)(F)C(F)(F)C(F)(F)C(F)(F)C(F)(F)CCI`: the Potency result is “inactive”.
Take `CCN(CCO)CCCC(C)Nc1ccnc2cc(Cl)ccc12` (stereo unspecified): the Potency result was “inactive”.
On to `Nc1nc(N)c(-c2ccccc2)s1`, for which the Potency entry is “inactive”.
As to `CCC(C)N(C)C(=O)c1cc2ccccc2c(-c2ccccc2Cl)n1` (stereo unspecified), the Potency result was “inactive”.
Still for that read-out and setting: the result for `NCCCOCCOCCOCCCN` reads “inactive”.
As to `Cc1ccc(C(=O)C(C)CN2CCCCC2)cc1` (stereo unspecified), the Potency result is “inactive”.
Consider `CC(C)(C)C1CCCCC1O` (stereo unspecified), for which the Potency entry is “inactive”.
In the case of `CCN(CC)CCc1nc(-c2ccccc2)no1`, the Potency entry was “inactive”.
As to `Cc1cc(CC(=O)O)c(C)n1-c1ccc(Cl)cc1`, the Potency entry was “inactive”.

The next assay can be described thus: qHTS assay for small molecule disruptors of the mitochondrial membrane potential - cell viability (AID 720634).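 Also: human HepG2 liver cancer cells; nearly all actives have a fitted effect of over 20% in size.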 The note with it: HepG2 viability, ATP luminescence (CellTiter-Glo), 1 h; series mostly up to 83.2 µM. The procedure, abridged:
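HepG2, 1 hr compound, 37 C. ATP luminescence via CellTiter-Glo, 30 min RT, same well as m-MPI.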
In the case of `Cn1c(N)nc2nc[nH]c2c1=O`, the Potency entry is “inactive”.
As for `CCOC(=O)CC(=O)c1cc(F)c(Cl)nc1Cl`, the Potency result is “inactive”.
Regarding `Cc1cccc(C(C)(C)C)c1O`, the Potency result was “inactive”.
On the same count and under the same terms, the result for `C=Cc1c(C)c2cc3[nH]c(cc4nc(cc5nc(cc1[nH]2)C(C)=C5CCC(=O)O)C(CCC(=O)O)=C4C)c(C)c3C=C` reads “inactive”; that for `CCCCCCCCCC(=O)OCC`, “inactive”; that for `CC(C)CCCC(C)CCO` (stereo unspecified), “inactive”.
For the molecule `Cc1cccc(Oc2ccccc2)c1`, the Potency result was “inactive”.
On to `Nc1ccc(C(=O)Nc2ccccc2N)cc1`, for which the Potency result is “inactive”.
On to `CC(=O)/C(C)=C/C1C(C)=CCCC1(C)C` (stereo unspecified), for which the Potency result is “inactive”.
In the case of `N=C(N=C(N)N)N1CCOCC1`, the Potency entry was “inactive”.
For the molecule `CC(C)(C)c1ccc(S)cc1`, the Potency result was “inactive”.
Consider `NC(=S)N/N=C/c1cccnc1`, for which the Potency entry was “inactive”.
As for `COc1ccc2[nH]c(S(=O)Cc3ncc(C)c(OC)c3C)nc2n1` (stereo unspecified), the Potency result was “inactive”.
Still for that read-out and setting: the entry for `CC1=CC(=O)/C(=C(/C)O)C(=O)O1` is “inactive”.
With `CCCCCCCCCCCCCCCC(=O)OC/C=C(C)/C=C/C=C(C)/C=C/C1=C(C)CCCC1(C)C`, the Potency result is “inactive”.
As to `O=[N+]([O-])c1cc[n+]([O-])cc1`, the Potency result was “inactive”.
For the molecule `CC(CN)CCCN` (stereo unspecified), the Potency entry was “inactive”.
On the same count and under the same terms, the entry for `CC(=O)NCCCS(=O)(=O)O` is “inactive”; for `CC[C@]12CCCN3CCc4c(n(c5ccccc45)C(=O)C1)[C@@H]32` it is “inactive”; for `CCCCCCCCCO` it is “inactive”.
Consider `CC(=O)[C@@]1(O)CC[C@H]2[C@@H]3C[C@H](C)C4=CC(=O)CC[C@]4(C)[C@H]3CC[C@@]21C`, for which the Potency entry is “inactive”.
On the same count and under the same terms, the entry for `C=CCCCCCC` is “inactive”.
On the same count and under the same terms, the entry for `CC(=O)O[C@H]1C[C@@H]2CC[C@@H]3[C@H](CC[C@@]4(C)[C@H]3C[C@H]([N+]3(C)CCCCC3)[C@@H]4OC(C)=O)[C@@]2(C)C[C@@H]1N1CCCCC1` is “inactive”; for `C=CC[N+]1([C@H]2C[C@H]3[C@@H]4CC[C@H]5C[C@H](OC(C)=O)[C@@H](N6CCCCC6)C[C@]5(C)[C@H]4CC[C@]3(C)[C@H]2OC(=O)CC)CCCCC1` it is “inactive”; for `O=C(O)Cc1sc(-c2ccccc2)nc1-c1ccc(Cl)cc1` it is “inactive”.
For `Cc1c(Cn2ccnc2)c2ccccc2n1CCC(=O)O`, the Potency entry is “inactive”.
On to `CC[C@H](C)[C@H](N)C(=O)O`, for which the Potency result is “inactive”.
For the molecule `Nc1nc(CC(=O)O)cs1`, the Potency entry was “inactive”.
`OCC1CC2CC1C1CCC(CO)C21` (stereo unspecified): the Potency entry was “inactive”.
Take `FC(F)(F)C(F)(F)C(F)(F)C(F)(F)C(F)(F)C(F)(F)CCI`: the Potency entry is “inactive”.
As for `CCN(CCO)CCCC(C)Nc1ccnc2cc(Cl)ccc12` (stereo unspecified), the Potency entry is “inactive”.
Same read-out and setting: the entry for `Nc1nc(N)c(-c2ccccc2)s1` is “inactive”; for `CCC(C)N(C)C(=O)c1cc2ccccc2c(-c2ccccc2Cl)n1` (stereo unspecified) it is “inactive”.
Regarding `NCCCOCCOCCOCCCN`, the Potency entry is “inactive”.
Turning to `Cc1ccc(C(=O)C(C)CN2CCCCC2)cc1` (stereo unspecified), the Potency entry was “inactive”.
On to `CC(C)(C)C1CCCCC1O` (stereo unspecified), for which the Potency entry is “inactive”.
The same measure, in the same setting: the result for `CCN(CC)CCc1nc(-c2ccccc2)no1` reads “inactive”; that for `Cc1cc(CC(=O)O)c(C)n1-c1ccc(Cl)cc1`, “inactive”.
